# Test results: PMC11062922 (Nature Chemical Biology, 2023)
# Where two headings read alike, the source gives them in different places.
# Key:
# Details in all cases: read-out: apparent Kd, n = 1
# PRKAA1 = system: PRKAA1
# PRKAG1 = system: PRKAG1
# PRKD1 = system: PRKD1
# [1] = compound concentrations:100 nM and 1000 nM (sheet 'Lestaurtinib' of Supplementary Table 1),run:Lestaurtinib_02381_R3,Plate:MR004
# [2] = compound concentrations:100 nM and 1000 nM (sheet 'Lestaurtinib' of Supplementary Table 1),run:Lestaurtinib_02422_R1,Plate:MR006
# [3] = compound concentrations:100 nM and 1000 nM (sheet 'Lestaurtinib' of Supplementary Table 1),run:Lestaurtinib_02437_R3,Plate:MR007
# [4] = compound concentrations:100 nM and 1000 nM (sheet 'Lestaurtinib' of Supplementary Table 1),run:Lestaurtinib_02438_R3,Plate:MR008
# [5] = compound concentrations:100 nM and 1000 nM (sheet 'Lestaurtinib' of Supplementary Table 1),run:Lestaurtinib_02443_R3,Plate:MR009
# [6] = compound concentrations:100 nM and 1000 nM (sheet 'Lestaurtinib' of Supplementary Table 1),run:Lestaurtinib_02473_R2,Plate:MR010
# [7] = compound concentrations:100 nM and 1000 nM (sheet 'Lestaurtinib' of Supplementary Table 1),run:Lestaurtinib_02473_R3,Plate:MR010
# [8] = compound concentrations:100 nM and 1000 nM (sheet 'Lestaurtinib' of Supplementary Table 1),run:Lestaurtinib_02482_R2,Plate:MR011
# [9] = compound concentrations:100 nM and 1000 nM (sheet 'Lestaurtinib' of Supplementary Table 1),run:Lestaurtinib_02487_R1,Plate:MR012
# [10] = compound concentrations:100 nM and 1000 nM (sheet 'Lestaurtinib' of Supplementary Table 1),run:Lestaurtinib_02566_R3,Plate:MR014
# [11] = compound concentrations:100 nM and 1000 nM (sheet 'Lestaurtinib' of Supplementary Table 1),run:Lestaurtinib_02584_R2,Plate:MR017
# [12] = compound concentrations:100 nM and 1000 nM (sheet 'Lestaurtinib' of Supplementary Table 1),run:Lestaurtinib_02606_R2,Plate:MR019
# [13] = compound concentrations:100 nM and 1000 nM (sheet 'Lestaurtinib' of Supplementary Table 1),run:Lestaurtinib_02624_R3,Plate:MR020
# [14] = compound concentrations:100 nM and 1000 nM (sheet 'Lestaurtinib' of Supplementary Table 1),run:Lestaurtinib_02724_R3,Plate:MR021
# [15] = compound concentrations:100 nM and 1000 nM (sheet 'Lestaurtinib' of Supplementary Table 1),run:Lestaurtinib_02748_R2,Plate:MR024
# [16] = compound concentrations:100 nM and 1000 nM (sheet 'Lestaurtinib' of Supplementary Table 1),run:Lestaurtinib_02752_R3,Plate:MR025
# [17] = compound concentrations:100 nM and 1000 nM (sheet 'Lestaurtinib' of Supplementary Table 1),run:Lestaurtinib_02768_R3,Plate:MR028
# [18] = compound concentrations:100 nM and 1000 nM (sheet 'Lestaurtinib' of Supplementary Table 1),run:Lestaurtinib_02896_R3,Plate:MR030
# [19] = compound concentrations:100 nM and 1000 nM (sheet 'Lestaurtinib' of Supplementary Table 1),run:Lestaurtinib_02364_R3,Plate:MR002
# [20] = compound concentrations:100 nM and 1000 nM (sheet 'Lestaurtinib' of Supplementary Table 1),run:Lestaurtinib_02601_R1,Plate:MR018
# [21] = compound concentrations:100 nM and 1000 nM (sheet 'Lestaurtinib' of Supplementary Table 1),run:Lestaurtinib_02748_R3,Plate:MR024
substance,measurement,setting,value
Lestaurtinib,potency estimated from few doses,PRKAA1; [1],952 nM
same,potency estimated from few doses,PRKAA1; [2],741 nM
same,potency estimated from few doses,PRKAA1; [3],79.1 nM
same,potency estimated from few doses,"PRKAA1; compound concentrations:100 nM and 1000 nM (sheet 'Lestaurtinib' of Supplementary Table 1),run:Lestaurtinib_02438_R1,Plate:MR008",898 nM
same,potency estimated from few doses,PRKAA1; [4],1600 nM
same,potency estimated from few doses,PRKAA1; [5],762 nM
same,potency estimated from few doses,PRKAA1; [6],944 nM
same,potency estimated from few doses,PRKAA1; [7],74.3 nM
same,potency estimated from few doses,"PRKAA1; compound concentrations:100 nM and 1000 nM (sheet 'Lestaurtinib' of Supplementary Table 1),run:Lestaurtinib_02482_R1,Plate:MR011",1130 nM
same,potency estimated from few doses,PRKAA1; [8],1490 nM
same,potency estimated from few doses,PRKAA1; [9],253 nM
same,potency estimated from few doses,"PRKAA1; compound concentrations:100 nM and 1000 nM (sheet 'Lestaurtinib' of Supplementary Table 1),run:Lestaurtinib_02487_R3,Plate:MR012",737 nM
same,potency estimated from few doses,PRKAA1; [10],1310 nM
same,potency estimated from few doses,"PRKAA1; compound concentrations:100 nM and 1000 nM (sheet 'Lestaurtinib' of Supplementary Table 1),run:Lestaurtinib_02572_R1,Plate:MR015",904 nM
same,potency estimated from few doses,PRKAA1; [11],1310 nM
same,potency estimated from few doses,PRKAA1; [12],1490 nM
same,potency estimated from few doses,PRKAA1; [13],1310 nM
same,potency estimated from few doses,PRKAA1; [14],883 nM
same,potency estimated from few doses,"PRKAA1; compound concentrations:100 nM and 1000 nM (sheet 'Lestaurtinib' of Supplementary Table 1),run:Lestaurtinib_02748_R1,Plate:MR024",858 nM
same,potency estimated from few doses,PRKAA1; [15],956 nM
same,potency estimated from few doses,"PRKAA1; compound concentrations:100 nM and 1000 nM (sheet 'Lestaurtinib' of Supplementary Table 1),run:Lestaurtinib_02752_R1,Plate:MR025",1360 nM
same,potency estimated from few doses,PRKAA1; [16],1210 nM
same,potency estimated from few doses,"PRKAA1; compound concentrations:100 nM and 1000 nM (sheet 'Lestaurtinib' of Supplementary Table 1),run:Lestaurtinib_02766_R1,Plate:MR027",1580 nM
same,potency estimated from few doses,"PRKAA1; compound concentrations:100 nM and 1000 nM (sheet 'Lestaurtinib' of Supplementary Table 1),run:Lestaurtinib_02766_R3,Plate:MR027",1320 nM
same,potency estimated from few doses,"PRKAA1; compound concentrations:100 nM and 1000 nM (sheet 'Lestaurtinib' of Supplementary Table 1),run:Lestaurtinib_02768_R1,Plate:MR028",932 nM
same,potency estimated from few doses,PRKAA1; [17],921 nM
same,potency estimated from few doses,"PRKAA1; compound concentrations:100 nM and 1000 nM (sheet 'Lestaurtinib' of Supplementary Table 1),run:Lestaurtinib_02896_R1,Plate:MR030",784 nM
same,potency estimated from few doses,"PRKAA1; compound concentrations:100 nM and 1000 nM (sheet 'Lestaurtinib' of Supplementary Table 1),run:Lestaurtinib_02896_R2,Plate:MR030",1130 nM
same,potency estimated from few doses,PRKAA1; [18],931 nM
same,potency estimated from few doses,"PRKAA1; compound concentrations:100 nM and 1000 nM (sheet 'Lestaurtinib' of Supplementary Table 1),run:Lestaurtinib_03172_R1,Plate:MR031",1570 nM
same,potency estimated from few doses,"PRKAA1; compound concentrations:100 nM and 1000 nM (sheet 'Lestaurtinib' of Supplementary Table 1),run:Lestaurtinib_03172_R2,Plate:MR031",1330 nM
same,potency estimated from few doses,"PRKAG1; compound concentrations:100 nM and 1000 nM (sheet 'Lestaurtinib' of Supplementary Table 1),run:Lestaurtinib_02339_R2,Plate:MR001",584 nM
same,potency estimated from few doses,"PRKAG1; compound concentrations:100 nM and 1000 nM (sheet 'Lestaurtinib' of Supplementary Table 1),run:Lestaurtinib_02339_R3,Plate:MR001",531 nM
same,potency estimated from few doses,PRKAG1; [19],1000 nM
same,potency estimated from few doses,"PRKAG1; compound concentrations:100 nM and 1000 nM (sheet 'Lestaurtinib' of Supplementary Table 1),run:Lestaurtinib_02367_R3,Plate:MR003",887 nM
same,potency estimated from few doses,"PRKAG1; compound concentrations:100 nM and 1000 nM (sheet 'Lestaurtinib' of Supplementary Table 1),run:Lestaurtinib_02381_R1,Plate:MR004",712 nM
same,potency estimated from few doses,PRKAG1; [1],611 nM
same,potency estimated from few doses,"PRKAG1; compound concentrations:100 nM and 1000 nM (sheet 'Lestaurtinib' of Supplementary Table 1),run:Lestaurtinib_02407_R1,Plate:MR005",924 nM
same,potency estimated from few doses,"PRKAG1; compound concentrations:100 nM and 1000 nM (sheet 'Lestaurtinib' of Supplementary Table 1),run:Lestaurtinib_02407_R2,Plate:MR005",928 nM
same,potency estimated from few doses,"PRKAG1; compound concentrations:100 nM and 1000 nM (sheet 'Lestaurtinib' of Supplementary Table 1),run:Lestaurtinib_02407_R3,Plate:MR005",1150 nM
same,potency estimated from few doses,PRKAG1; [2],131 nM
same,potency estimated from few doses,"PRKAG1; compound concentrations:100 nM and 1000 nM (sheet 'Lestaurtinib' of Supplementary Table 1),run:Lestaurtinib_02437_R2,Plate:MR007",1340 nM
same,potency estimated from few doses,PRKAG1; [3],83.7 nM
same,potency estimated from few doses,PRKAG1; [4],1600 nM
same,potency estimated from few doses,PRKAG1; [5],935 nM
same,potency estimated from few doses,PRKAG1; [6],859 nM
same,potency estimated from few doses,PRKAG1; [7],835 nM
same,potency estimated from few doses,PRKAG1; [8],1580 nM
same,potency estimated from few doses,PRKAG1; [9],365 nM
same,potency estimated from few doses,PRKAG1; [10],79.5 nM
same,potency estimated from few doses,"PRKAG1; compound concentrations:100 nM and 1000 nM (sheet 'Lestaurtinib' of Supplementary Table 1),run:Lestaurtinib_02584_R1,Plate:MR017",798 nM
same,potency estimated from few doses,PRKAG1; [11],936 nM
same,potency estimated from few doses,PRKAG1; [20],963 nM
same,potency estimated from few doses,PRKAG1; [12],1240 nM
same,potency estimated from few doses,"PRKAG1; compound concentrations:100 nM and 1000 nM (sheet 'Lestaurtinib' of Supplementary Table 1),run:Lestaurtinib_02624_R2,Plate:MR020",876 nM
same,potency estimated from few doses,PRKAG1; [13],1320 nM
same,potency estimated from few doses,PRKAG1; [21],1790 nM
same,potency estimated from few doses,"PRKAG1; compound concentrations:100 nM and 1000 nM (sheet 'Lestaurtinib' of Supplementary Table 1),run:Lestaurtinib_02752_R2,Plate:MR025",818 nM
same,potency estimated from few doses,PRKAG1; [16],954 nM
same,potency estimated from few doses,"PRKAG1; compound concentrations:100 nM and 1000 nM (sheet 'Lestaurtinib' of Supplementary Table 1),run:Lestaurtinib_02768_R2,Plate:MR028",1540 nM
same,potency estimated from few doses,PRKAG1; [17],852 nM
same,potency estimated from few doses,"PRKAG1; compound concentrations:100 nM and 1000 nM (sheet 'Lestaurtinib' of Supplementary Table 1),run:Lestaurtinib_02795_R2,Plate:MR022",1330 nM
same,potency estimated from few doses,"PRKAG1; compound concentrations:100 nM and 1000 nM (sheet 'Lestaurtinib' of Supplementary Table 1),run:Lestaurtinib_02802_R1,Plate:MR029",1150 nM
same,potency estimated from few doses,"PRKAG1; compound concentrations:100 nM and 1000 nM (sheet 'Lestaurtinib' of Supplementary Table 1),run:Lestaurtinib_02802_R2,Plate:MR029",1430 nM
same,potency estimated from few doses,PRKAG1; [18],700 nM
same,potency estimated from few doses,"PRKAG1; compound concentrations:100 nM and 1000 nM (sheet 'Lestaurtinib' of Supplementary Table 1),run:Lestaurtinib_03252_R1,Plate:MR032",744 nM
same,potency estimated from few doses,"PRKAG1; compound concentrations:100 nM and 1000 nM (sheet 'Lestaurtinib' of Supplementary Table 1),run:Lestaurtinib_03260_R1,Plate:MR033",860 nM
same,potency estimated from few doses,"PRKAG1; compound concentrations:100 nM and 1000 nM (sheet 'Lestaurtinib' of Supplementary Table 1),run:Lestaurtinib_03260_R2,Plate:MR033",760 nM
same,potency estimated from few doses,PRKD1; [19],131 nM
same,potency estimated from few doses,"PRKD1; compound concentrations:100 nM and 1000 nM (sheet 'Lestaurtinib' of Supplementary Table 1),run:Lestaurtinib_02443_R2,Plate:MR009",226 nM
same,potency estimated from few doses,PRKD1; [5],271 nM
same,potency estimated from few doses,"PRKD1; compound concentrations:100 nM and 1000 nM (sheet 'Lestaurtinib' of Supplementary Table 1),run:Lestaurtinib_02473_R1,Plate:MR010",248 nM
same,potency estimated from few doses,PRKD1; [6],235 nM
same,potency estimated from few doses,"PRKD1; compound concentrations:100 nM and 1000 nM (sheet 'Lestaurtinib' of Supplementary Table 1),run:Lestaurtinib_02496_R2,Plate:MR013",47.1 nM
same,potency estimated from few doses,"PRKD1; compound concentrations:100 nM and 1000 nM (sheet 'Lestaurtinib' of Supplementary Table 1),run:Lestaurtinib_02566_R1,Plate:MR014",253 nM
same,potency estimated from few doses,PRKD1; [11],206 nM
same,potency estimated from few doses,"PRKD1; compound concentrations:100 nM and 1000 nM (sheet 'Lestaurtinib' of Supplementary Table 1),run:Lestaurtinib_02584_R3,Plate:MR017",278 nM
same,potency estimated from few doses,PRKD1; [20],99.8 nM
same,potency estimated from few doses,"PRKD1; compound concentrations:100 nM and 1000 nM (sheet 'Lestaurtinib' of Supplementary Table 1),run:Lestaurtinib_02606_R1,Plate:MR019",131 nM
same,potency estimated from few doses,"PRKD1; compound concentrations:100 nM and 1000 nM (sheet 'Lestaurtinib' of Supplementary Table 1),run:Lestaurtinib_02606_R3,Plate:MR019",135 nM
same,potency estimated from few doses,PRKD1; [14],41.4 nM
same,potency estimated from few doses,"PRKD1; compound concentrations:100 nM and 1000 nM (sheet 'Lestaurtinib' of Supplementary Table 1),run:Lestaurtinib_02741_R1,Plate:MR023",13.3 nM
same,potency estimated from few doses,"PRKD1; compound concentrations:100 nM and 1000 nM (sheet 'Lestaurtinib' of Supplementary Table 1),run:Lestaurtinib_02741_R3,Plate:MR023",17.5 nM
same,potency estimated from few doses,PRKD1; [15],208 nM
same,potency estimated from few doses,PRKD1; [21],254 nM
same,potency estimated from few doses,"PRKD1; compound concentrations:100 nM and 1000 nM (sheet 'Lestaurtinib' of Supplementary Table 1),run:Lestaurtinib_02795_R3,Plate:MR022",193 nM
